From PubChem BioAssay AID504895 (National Center for Advancing Translational Sciences (NCATS), 2011)
Inconclusive results are not listed. Values without a mark were called inactive. Activity calls are given as the source filed them. The call rests on the fitted dose curve; in most records, active means well fitted curve in the direction sought with a large enough effect; inconclusive means small, poorly fitted or top-dose-only effect, or another doubt; inactive means no such curve, though single readings can be large or run the other way.

Each molecule was assayed against Protein phosphatase EYA2 (Homo sapiens) (UniProt O00167) (assay: Inhibitors of Eya2ED: Hit Confirmation in Primary Screen). Conditions: Recombinant Eya2ED, OMFP fluorescence phosphatase assay; series mostly up to 76.9 µM; activity change, negative = inhibition: at the top concentration.
Description: The Eya proteins (Eya1-4) were originally identified as essential co-activators of the Six1 transcription factor. […] Knockdown of Six1 decreases cancer cell proliferation and metastases in several different cancer models. […] A fluorescence-based HTS assay has been perfomed against the Molecular Libraries Small Molecule Repository (MLSMR) and has the AID 488837 in this database. After completion of the primary screen, hits were re-ordered and tested again in the primary screen in a 12 point titration. NIH Chemical Genomics Center [NCGC] NIH Molecular Libraries Probe Centers Network [MLPCN] MLPCN Grant: DA030559-01 Assay Submitter (PI): Rui Zhao, University of Colorado, Denver
The Eya2 enzyme was kindly provided by the laboratory of Dr. Rui Zhao. The 3-O-methyl-fluorescein phosphate (OMFP) substrate and all buffer reagents were purchased from Sigma Aldrich. qHTS Assay Setup: 1. Buffer- 50 mM HEPES pH 7.5, 50 mM NaCl, 5 uM MgCl2, 0.05% BSA, 1 mM DTT. 2. OMFP Stock- 10 mM solution prepared in 100% DMSO and stored in single use aliquots at -20C. Assay Procedure- 1. Dispense 1.5 ul per well of Eya2 at 0.2 uM in black medium binding 1536 well Greiner plate 2. Transfer 23 nl of compound and control compound (EGTA) to plate 3. Incubate at ambient for 10 minutes 4. Dispense 1.5 ul per well of OMFP at 50 uM 5. Incubate at ambient for 10 minutes 6. Read on ViewLux using Excitation = 485 nm, Emission = 525 nm

Sequence of Protein phosphatase EYA2 (Homo sapiens) (O00167 whole entry, looked up): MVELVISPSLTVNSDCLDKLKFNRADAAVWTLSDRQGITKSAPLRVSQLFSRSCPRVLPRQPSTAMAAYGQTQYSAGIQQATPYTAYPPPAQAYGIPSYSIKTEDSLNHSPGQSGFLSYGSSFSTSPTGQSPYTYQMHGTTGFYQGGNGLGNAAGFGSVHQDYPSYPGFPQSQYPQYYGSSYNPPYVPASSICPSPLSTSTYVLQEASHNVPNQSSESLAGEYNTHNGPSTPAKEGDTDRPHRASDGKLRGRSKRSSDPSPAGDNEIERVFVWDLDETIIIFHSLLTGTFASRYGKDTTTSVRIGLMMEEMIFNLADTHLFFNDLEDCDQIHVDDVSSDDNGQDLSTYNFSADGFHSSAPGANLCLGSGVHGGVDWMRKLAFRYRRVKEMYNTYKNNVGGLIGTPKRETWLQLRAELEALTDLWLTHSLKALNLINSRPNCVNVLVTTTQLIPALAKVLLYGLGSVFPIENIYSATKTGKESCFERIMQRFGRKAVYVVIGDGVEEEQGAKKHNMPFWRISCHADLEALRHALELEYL

| Compound | activity change, negative = inhibition [%] | Potency |
| --- | --- | --- |
| O=C(CC(c1ccccc1)c1ccccc1)Nc1ccc(Cl)cn1 | -4.3 |  |
| Cc1ccc2c(c1)CCCN2C(=O)c1cccs1 | -5.45 |  |
| CC(C)CN1C(=O)c2ccc(NC(=O)c3ccccc3F)cc2C1=O | -10.4 |  |
| O=C(N/N=C/c1ccc(Sc2ccccn2)o1)c1cc2ccccc2cc1O | -21.1 |  |
| Cc1cc(/C=C2\SC(=S)NC2=O)cc(C)c1O | 0.396 |  |
| O=C(C[C@H]1C/C=C/CC[C@H](Cc2ccc(F)cc2)C(=O)O[C@H](c2ccccc2)CNC1=O)NCCO | -32.4 |  |
| O=C(NCCc1ccc(Cl)cc1)C1CCN(C(=O)N2CCOc3ccccc32)CC1 | -4.76 |  |
| O=C(NN=C1CCCC1)c1[nH]c2ccc(Br)cc2c1-c1ccccc1 | -22.3 |  |
| Oc1oc(C=Nc2ccc(F)cc2F)c2ccccc12 | -7.45 |  |
| Cn1c(=O)c(C(=O)Nc2ncccc2O)c(O)c2ccccc21 | -11.4 |  |
| O=S(=O)(c1ccc(F)cc1)N1CCC2(CC1)OCCN2S(=O)(=O)c1cccs1 | -15.4 |  |
| O=C(c1ccccc1Cl)N1CCN(C(=O)C2CCCO2)CC1 (stereo not given) | -18.2 |  |
| O=C(Cn1cccc(C(F)(F)F)c1=O)c1ccc(Cl)cc1 | -15.3 |  |
| O=C(COc1cccc(C(F)(F)F)c1)NCC(c1ccco1)N1CCCC1 (stereo not given) | -8.36 |  |
| COC(=O)C(NNc1ccccc1)(NC(=O)c1cccc(F)c1)C(F)(F)F (stereo not given) | 1.48 |  |
| N=C(N)SCc1ncccc1O | 6.85 |  |
| COc1c(O)ccc(/C=N\NC(=O)c2ccc3c(c2)OCO3)c1[N+](=O)[O-] | -18 |  |
| O=C(O)C1CC(=O)N(c2ccc(Br)cc2)C1 (stereo not given) | 10.9 |  |
| COc1ccc(NS(=O)(=O)c2cc([N+](=O)[O-])ccc2NN=Cc2ccccc2OCC(=O)O)cc1 | 3.46 |  |
| COC(=O)c1ccc(Cn2cc([N+](=O)[O-])cn2)cc1 | 6.62 |  |

| Compound | activity change, negative = inhibition [%] | Potency |
| --- | --- | --- |
| COc1ccc(-c2noc(CCC(=O)NC3CCCCC3)n2)cc1OC | -5.13 |  |
| CC(=O)c1c(C)[nH]c(C(=O)NNC(=O)c2ccc(Br)cc2)c1C | -4.21 |  |
| CCCC(=O)Nc1cccc(NC(=O)c2ccc3c(c2)OCCO3)c1 | -35 |  |
| Cc1cc(C)c(S(=O)(=O)N2CCCCC2CCNC(=O)C(=O)NCCN2CCOCC2)c(C)c1 (stereo not given) | -17 |  |
| Cc1cc(C(=O)N/N=C/C=C/c2ccc3c(c2)OCO3)n[nH]1 | -25.5 |  |
| CCCOc1ccc(S(=O)(=O)N2CCN(C)CC2)c2ccccc12 | -5.34 |  |
| CCOc1ccc(S(=O)(=O)NC(C)C(=O)NCc2ccncc2)cc1 (stereo not given) | -21.8 |  |
| O=C(CN1C(=O)c2ccccc2S1(=O)=O)Nc1cccc(S(=O)(=O)N2CCOCC2)c1 | -7.98 |  |
| N#Cc1ccccc1NC(=O)CSC1=Nc2ccccc2C2CC=NN12 (stereo not given) | -26.1 |  |
| O=C(NCCC1CCCCN1S(=O)(=O)c1ccccc1)C(=O)NCc1ccccn1 (stereo not given) | -0.504 |  |
| O=C(CCCC(=O)N(CC(=O)NC1CCCCC1)c1ccccc1F)Nc1ccccn1 | -0.931 |  |
| CSCC[C@H](NC(=O)[C@@H]1Cc2ccccc2CN1)C(=O)Nc1ccc2c(c1)OCCO2 | 0.798 |  |
| Cc1ccc(Nc2nc(N)nc(CSc3ncccn3)n2)cc1 | -25.5 |  |
| CO/N=C(\N)c1nonc1N | 14.5 |  |
| O=C(NCc1ccccn1)C1CCCN(Cc2cnn(-c3ccccc3)c2-n2cccc2)C1 (stereo not given) | 0.326 |  |
| COc1ccc(CCN=C(C)C2=C(O)C(c3ccccc3)OC2=O)cc1OC (stereo not given) | 1.2 |  |
| O=C(N/N=C\c1ccc(Sc2ccccn2)o1)c1cccc(Br)c1 |  | 1840 nM (active) |
| CCOC(=O)C1CCCN(Cc2cc(Br)c(OC)cc2OC)C1 (stereo not given) | -24.3 |  |
| O=C(O)/C=C/C(=O)Nc1ccc2nccnc2c1 | -13.7 |  |
| S=C1NC[C@H](CC2CCCCC2)N1CC1CCCCC1 | -25.8 |  |
